From the supplement of paper PMC6609913
Structures can show the parent of a compound that is named as a salt. ± gives the standard deviation of the averaged measurements. Whole data set: some 1,300 compounds, median “normalised cell viability” near 1, cut for the lowest 2% near 0.15. Many of the other results were omitted from the sample, so the lowest values are more common in it than they were.

Test system: V-C8 + BRCA2 (BRCA2-proficient hamster cells)
Assay: normalised cell viability (fraction of plate median); higher = more viable cells (less toxic)
Settings: 5 µM
Outline: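 In two screens, library drugs at 5 μM were given for 3 days (screen 1) or 6 days (screen 2) to hamster V-C8 cells without BRCA2 and V-C8 cells with BRCA2 restored, seeded 24 h earlier in 96-well plates. A resazurin assay gave the cell viability readout, expressed as modified robust per cent of sample against the plate median, with triplicate wells averaged.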

Compound | normalised cell viability (treatment time: 3 days) | normalised cell viability (treatment time: 6 days)
CC[C@@H](CO)NCCN[C@@H](CC)CO [Ethambutol dihydrochloride] | 1.05 ± 0.058 | 1 ± 0.011
CN(C)CCOc1ccc(/C(=C(/CCCl)c2ccccc2)c2ccccc2)cc1 [Toremifene] | 0.822 ± 0.058 | 0.891 ± 0.027
N=C(N)NCC1COC2(CCCCC2)O1 (stereo not given) [Guanadrel sulfate] | 1.06 ± 0.038 | 1.03 ± 0.041
C[C@@H]1CN(c2c(F)c(N)c3c(=O)c(C(=O)O)cn(C4CC4)c3c2F)C[C@H](C)N1 [Sparfloxacin] | 1.027 ± 0.009 | 1.05 ± 0.056
O=C1C(O)=C([C@H]2CC[C@H](c3ccc(Cl)cc3)CC2)C(=O)c2ccccc21 [Atovaquone] | 0.958 ± 0.012 | 0.922 ± 0.04
N[C@H]1CONC1=O [(S)-(-)-Cycloserine] | 1.04 ± 0.043 | 0.917 ± 0.29
CCCCCCCCNC(C)C(O)c1ccc(SC(C)C)cc1 (stereo not drawn) [Suloctidil] | 0.653 ± 0.045 | 0.743 ± 0.068
O=C(O[C@@H]1C[C@@H]2C[C@H]3C[C@H](C1)N2CC3=O)c1c[nH]c2ccccc12 [Dolasetron mesilate] | 1.06 ± 0.19 | 1.02 ± 0.03
C[C@@]1(O)CCOC(=O)C1 [Mevalonic-D, L acid lactone] | 1.09 ± 0.038 | 1.06 ± 0.054
CCCC(=O)Nc1ccc(OCC(O)CNC(C)C)c(C(C)=O)c1 (stereo not given) [Acebutolol hydrochloride] | 0.99 ± 0.034 | 1.04 ± 0.012
NS(=O)(=O)c1cc(C2(O)NC(=O)c3ccccc32)ccc1Cl (stereo not given) [Chlorthalidone] | 1.1 ± 0.018 | 1.03 ± 0.079
CCN(CC)CCN[C@@H](C(=O)OCCC(C)C)c1ccccc1 [Camylofine chlorhydrate] | 0.957 ± 0.014 | 0.998 ± 0.096
C[C@@H]1C[C@H]2[C@@H]3C[C@H](F)C4=CC(=O)C=C[C@]4(C)[C@@]3(Cl)[C@@H](O)C[C@]2(C)[C@H]1C(=O)COC(=O)C(C)(C)C [Clocortolone pivalate] | 1.03 ± 0.27 | 0.899 ± 0.07
O=C(Oc1cccc2cccnc12)c1ccccc1 [Benzoxiquine] | 0.791 ± 0.052 | 0.738 ± 0.056
CCCN(CCC)C(=O)C(CCC(=O)O)NC(=O)c1ccccc1 (stereo not given) [Proglumide] | 0.993 ± 0.11 | 0.986 ± 0.14
COc1cccc2c1C(=O)c1c(O)c3c(c(O)c1C2=O)C[C@@](O)(C(=O)CO)C[C@@H]3O[C@H]1C[C@H](N)[C@H](O)[C@H](C)O1 [Doxorubicin hydrochloride] | 0.12 ± 0.0088 | 0.122 ± 0.0099
OC(CCCN1CCCCC1)(c1ccccc1)c1ccccc1 [Diphenidol hydrochloride] | 1.08 ± 0.066 | 1.05 ± 0.025
CN(C)CCN(Cc1cccs1)c1ccccn1 [Methapyrilene hydrochloride] | 1.12 ± 0.021 | 1.04 ± 0.042
CCCCCNC(=N)N/N=C/c1c[nH]c2ccc(OC)cc12 [Tegaserod maleate] | 0.1362 ± 0.0013 | 0.155 ± 0.022
Cn1cnc([N+](=O)[O-])c1Sc1ncnc2[nH]cnc12 [Azathioprine] | 0.93 ± 0.032 | 0.93 ± 0.045
CO/N=C(\C(=O)N[C@@H]1C(=O)N2C(C(=O)OC(C)OC(C)=O)=C(COC(N)=O)CS[C@H]12)c1ccco1 (stereo not given in full) [Cefuroxime axetil] | 1.01 ± 0.057 | 1.04 ± 0.12
O=C(NCC1CCCCN1)c1cc(OCC(F)(F)F)ccc1OCC(F)(F)F (stereo not drawn) [Flecainide acetate] | 1.12 ± 0.066 | 1.02 ± 0.12
CN1C2CCCC1CC(NC(=O)c1nn(C)c3ccccc13)C2 (stereo not given) [Granisetron] | 1.03 ± 0.036 | 1.01 ± 0.017

Compound | normalised cell viability (treatment time: 3 days) | normalised cell viability (treatment time: 6 days)
CS(=O)(=O)c1ccc([C@@H](O)[C@@H](CO)NC(=O)C(Cl)Cl)cc1 [Thiamphenicol] | 0.9701 ± 0.0087 | 0.927 ± 0.02
CCOC(=O)/C=C(C)/C=C/C=C(C)/C=C/c1c(C)cc(OC)c(C)c1C [Etretinate] | 1.01 ± 0.043 | 1.13 ± 0.071
CCC1(c2ccccc2)C(=O)NCNC1=O [Primidone] | 0.947 ± 0.13 | 0.951 ± 0.1
NCCNCCNCCNCCN [Tetraethylenepentamine pentahydrochloride] | 0.972 ± 0.03 | 1.01 ± 0.024
CC(C)Cn1cnc2c(N)nc3ccccc3c21 [Imiquimod] | 1.02 ± 0.042 | 1.019 ± 0.0077
CC/C(=C(\c1ccccc1)c1ccc(OCCN(C)C)cc1)c1ccccc1 [Tamoxifen citrate] | 0.878 ± 0.054 | 0.88 ± 0.021
CO[C@@]1(NC(=O)CSCC#N)C(=O)N2C(C(=O)O)=C(CSc3nnnn3C)CS[C@@H]21 [Cefmetazole sodium salt] | 0.959 ± 0.029 | 0.98 ± 0.072
Clc1cc(Cl)c(OCC#CI)cc1Cl [Haloprogin] | 0.278 ± 0.01 | 0.247 ± 0.048
CC(C)COCC(CN(Cc1ccccc1)c1ccccc1)N1CCCC1 (stereo not drawn) [Bepridil hydrochloride] | 0.938 ± 0.069 | 0.828 ± 0.035
COc1cccc2c1C(=O)c1c(O)c3c(c(O)c1C2=O)C[C@@](O)(C(=O)CO)C[C@@H]3O[C@H]1C[C@H](N)[C@@H](O)[C@H](C)O1 [Epirubicin hydrochloride] | 0.136 ± 0.0036 | 0.153 ± 0.024
CN(Cc1ccc(C(C)(C)C)cc1)Cc1cccc2ccccc12 [Butenafine Hydrochloride] | 1.06 ± 0.05 | 0.982 ± 0.048
CC(=O)CC(c1ccc([N+](=O)[O-])cc1)c1c(O)c2ccccc2oc1=O (stereo not given) [Acenocoumarol] | 0.92 ± 0.023 | 0.979 ± 0.053
CC(C)n1c(/C=C/C(O)CC(O)CC(=O)O)c(-c2ccc(F)cc2)c2ccccc21 (stereo not given) [Fluvastatin sodium salt] | 0.134 ± 0.0077 | 0.155 ± 0.013
Cc1cccc(N(C)C(=S)Oc2ccc3ccccc3c2)c1 [Tolnaftate] | 1.02 ± 0.027 | 1.04 ± 0.044
Cc1c(Cl)cccc1Nc1ncccc1C(=O)O [Clonixin Lysinate] | 0.938 ± 0.067 | 0.983 ± 0.046
CC(C)/N=c1\cc2n(-c3ccc(Cl)cc3)c3ccccc3nc-2cc1Nc1ccc(Cl)cc1 [Clofazimine] | 0.274 ± 0.021 | 0.346 ± 0.037
COc1ccc(C(=O)CC(=O)c2ccc(C(C)(C)C)cc2)cc1 [Avobenzone] | 1.02 ± 0.057 | 1.04 ± 0.12
O=C(Nc1ccc([N+](=O)[O-])cc1Cl)c1cc(Cl)ccc1O [Niclosamide] | 0.139 ± 0.0082 | 0.127 ± 0.0065
CC[N+](C)(C)Cc1ccccc1Br [Bretylium tosylate] | 0.9932 ± 0.0068 | 0.977 ± 0.013
CCOC(=O)[C@H](CCc1ccccc1)N[C@H]1CCc2ccccc2N(CC(=O)O)C1=O [Benazepril HCl] | 1.03 ± 0.018 | 1.07 ± 0.029
Clc1ccc(C(c2ccccc2Cl)C(Cl)Cl)cc1 (stereo not drawn) [Mitotane] | 1.02 ± 0.035 | 1.01 ± 0.076
NCCc1c[nH]cn1 [Histamine dihydrochloride] | 0.994 ± 0.016 | 0.991 ± 0.064
